Assay results from PubChem BioAssay.

Experiment: P. aeruginosa biofilm formation inhibitors, primary screen, PAO1 strain, BacTiter-Glo luminescence, LB-PBS (AID 1144)
Conditions: 12 h, higher = more signal; call rule not given here

z-score, inactive:
CCCC[C@@H](O)C1=C(C)Cn2c(=O)n(-c3ccccc3)c(=O)n2[C@H]1CO -0.275, CCOC(=O)C[C@H]1[C@H](OC(=O)c2cc3ccccc3oc2=O)[C@@H](NC(=O)Cc2ccc(OC)cc2)c2cc(OCCCO)ccc2N1C(=O)Cc1ccc(OC)cc1 -0.783, COC(=O)C1=CC(CCCO)=CC(c2ccc(CN3CCCC3)cc2)N(C)C=C1C(=O)OC (centres undefined) 0.0505, CCOC(=O)C[C@H]1[C@H](OC(=O)c2ccc(-c3ccccc3)cc2)[C@@H](NC(=O)c2ccc(-c3ccccc3)cc2)c2cc(OCCCO)ccc2N1C(=O)c1ccccc1 -0.00979, COc1ccc(C(=O)Nc2cccc(CN3C(=O)[C@]4(O[C@H](CC(=O)N(CCO)Cc5ccccc5)[C@@H]([Si](C)(C)c5ccc(OC)cc5)[C@@H]4C)c4ccccc43)c2)cc1 0.172, O=C(N1CCOCC1)[C@]1(CCS(=O)(=O)c2ccccc2)N=C(c2ccc(OCCCO)cc2)O[C@@H]1c1ccccc1 0.863, CC(C)c1ccc(NN2C(C(O)c3ccccc3)C=CC3C(=O)N(c4ccccc4)C(=O)C32)cc1 (centres undefined) -0.89, COc1ccc([Si](C)(C)[C@H]2[C@H](CC(=O)N3CCC[C@H]3CO)O[C@@]3(C(=O)N(C)c4c(Br)cc(C)cc43)[C@@H]2C)cc1 -0.518, COCCCNC(=O)[C@]1(Cc2ccccc2N=[N+]=[N-])N=C(c2ccc(OCCCO)cc2)O[C@@H]1c1ccccc1 0.542
